# According to publication PMC7862700, “An all-to-all approach to the identification of sequence-specific readers for epigenetic DNA modifications on cytosine”:
# Columns and labels:
# Test in all cases: DAPPL (digital affinity profiling via proximity ligation, sequencing); 10 mM Tris-HCl pH 7.5, 50 mM NaCl, 1 mM DTT, 4% glycerol, room temperature, 30 min; GST-TFs on glutathione beads, 16-mer random dsDNA library, 0.1% formaldehyde crosslink after washing; high values mean tight binding
# Conditions in all cases: protein: recombinant; tags: N-terminal GST; dsDNA, one strand shown
# FLI1 = target: T1, FLI1 (Homo sapiens, UniProt Q01543 1-452)
# T1 sequence: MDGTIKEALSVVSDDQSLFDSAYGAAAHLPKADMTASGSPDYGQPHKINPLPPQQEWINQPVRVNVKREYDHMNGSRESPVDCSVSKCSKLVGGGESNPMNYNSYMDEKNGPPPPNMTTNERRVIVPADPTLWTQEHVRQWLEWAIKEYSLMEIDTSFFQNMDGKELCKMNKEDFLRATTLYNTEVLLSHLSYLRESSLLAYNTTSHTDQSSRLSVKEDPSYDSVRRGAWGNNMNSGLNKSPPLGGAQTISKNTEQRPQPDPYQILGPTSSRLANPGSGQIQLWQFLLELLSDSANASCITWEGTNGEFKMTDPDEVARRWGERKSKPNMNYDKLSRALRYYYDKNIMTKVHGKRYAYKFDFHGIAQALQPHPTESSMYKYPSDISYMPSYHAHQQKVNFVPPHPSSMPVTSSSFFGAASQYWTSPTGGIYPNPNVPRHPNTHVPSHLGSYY
# In short: (§1)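 Human transcription factors carrying a GST fusion were produced in yeast, bound to glutathione beads, tagged with DNA barcodes and pooled together with a tag-only sample. Each pool was held with 200 nmole of a random double-stranded 16-mer DNA library in Tris/NaCl/DTT/glycerol buffer for 30 min at room temperature, then washed, crosslinked in 0.1% formaldehyde, proximity-ligated with BsaI/T4 ligase (1 h, 37 °C), PCR-amplified and sequenced on an Illumina NextSeq500. Binding signal is the read frequency of each hexamer for a given factor divided by its frequency in the tag-only sample.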
# GABPA = target: T2, GABPA (Homo sapiens, UniProt Q06546 1-454)
# T2 sequence: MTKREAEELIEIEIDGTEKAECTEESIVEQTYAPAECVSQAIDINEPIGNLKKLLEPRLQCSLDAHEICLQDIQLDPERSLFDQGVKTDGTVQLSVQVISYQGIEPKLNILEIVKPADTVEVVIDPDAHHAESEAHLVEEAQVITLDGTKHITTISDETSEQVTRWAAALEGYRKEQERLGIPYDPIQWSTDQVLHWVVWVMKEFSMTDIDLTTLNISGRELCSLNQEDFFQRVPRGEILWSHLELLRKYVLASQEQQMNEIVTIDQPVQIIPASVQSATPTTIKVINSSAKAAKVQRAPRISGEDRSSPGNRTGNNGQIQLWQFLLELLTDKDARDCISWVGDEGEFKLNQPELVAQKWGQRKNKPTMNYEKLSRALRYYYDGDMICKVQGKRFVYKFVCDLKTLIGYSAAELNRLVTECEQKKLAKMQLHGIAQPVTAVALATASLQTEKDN
# In short: as §1
# ERG = target: T3, ERG (Homo sapiens, UniProt P11308 1-479)
# T3 sequence: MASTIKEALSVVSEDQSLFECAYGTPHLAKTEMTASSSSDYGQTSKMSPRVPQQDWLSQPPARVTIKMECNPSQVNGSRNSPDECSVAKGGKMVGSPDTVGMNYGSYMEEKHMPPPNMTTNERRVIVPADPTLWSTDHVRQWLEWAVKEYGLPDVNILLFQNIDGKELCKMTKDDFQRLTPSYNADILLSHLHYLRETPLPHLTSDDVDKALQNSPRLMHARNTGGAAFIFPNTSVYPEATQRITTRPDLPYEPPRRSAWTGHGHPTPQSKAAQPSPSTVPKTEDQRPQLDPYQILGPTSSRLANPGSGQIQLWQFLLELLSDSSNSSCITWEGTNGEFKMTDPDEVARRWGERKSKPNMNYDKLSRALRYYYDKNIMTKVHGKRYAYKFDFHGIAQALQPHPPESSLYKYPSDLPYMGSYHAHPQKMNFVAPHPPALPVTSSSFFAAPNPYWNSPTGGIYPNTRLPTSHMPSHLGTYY
# In short: as §1
# SPIB = SPIB (Homo sapiens, UniProt Q01892 1-262)
# In short: as §1
# FEV = target: T4, FEV (Homo sapiens, UniProt Q99581 1-238)
# T4 sequence: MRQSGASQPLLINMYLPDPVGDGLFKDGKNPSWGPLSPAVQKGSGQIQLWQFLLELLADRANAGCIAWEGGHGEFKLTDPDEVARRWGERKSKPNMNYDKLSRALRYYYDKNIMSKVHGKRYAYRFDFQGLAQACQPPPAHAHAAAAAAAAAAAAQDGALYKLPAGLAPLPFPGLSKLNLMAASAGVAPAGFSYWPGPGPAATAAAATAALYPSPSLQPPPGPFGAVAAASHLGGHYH
# In short: as §1
# ETV5 = ETV5 (Homo sapiens, UniProt P41161 1-510)
# In short: as §1
# SPIC = target: T5, SPIC (Homo sapiens, UniProt Q8N5J4 1-248)
# T5 sequence: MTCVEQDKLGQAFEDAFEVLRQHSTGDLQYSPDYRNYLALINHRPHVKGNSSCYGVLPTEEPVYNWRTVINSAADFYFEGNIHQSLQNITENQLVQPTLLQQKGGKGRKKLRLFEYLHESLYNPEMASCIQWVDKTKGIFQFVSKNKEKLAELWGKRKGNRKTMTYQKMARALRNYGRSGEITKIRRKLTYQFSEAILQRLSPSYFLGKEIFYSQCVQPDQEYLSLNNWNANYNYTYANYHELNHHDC
# In short: as §1
# ELF4 = ELF4 (Homo sapiens, UniProt Q99607 1-663)
# In short: as §1
# ETV3 = target: T6, ETV3 (Homo sapiens, UniProt P41162-2 1-143)
# T6 sequence: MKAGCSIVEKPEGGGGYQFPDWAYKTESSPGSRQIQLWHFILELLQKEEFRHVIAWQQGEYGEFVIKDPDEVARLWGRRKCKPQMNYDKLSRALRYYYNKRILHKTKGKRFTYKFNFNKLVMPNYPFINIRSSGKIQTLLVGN
# In short: as §1
# Sequence of ETV5 (P41161 whole entry): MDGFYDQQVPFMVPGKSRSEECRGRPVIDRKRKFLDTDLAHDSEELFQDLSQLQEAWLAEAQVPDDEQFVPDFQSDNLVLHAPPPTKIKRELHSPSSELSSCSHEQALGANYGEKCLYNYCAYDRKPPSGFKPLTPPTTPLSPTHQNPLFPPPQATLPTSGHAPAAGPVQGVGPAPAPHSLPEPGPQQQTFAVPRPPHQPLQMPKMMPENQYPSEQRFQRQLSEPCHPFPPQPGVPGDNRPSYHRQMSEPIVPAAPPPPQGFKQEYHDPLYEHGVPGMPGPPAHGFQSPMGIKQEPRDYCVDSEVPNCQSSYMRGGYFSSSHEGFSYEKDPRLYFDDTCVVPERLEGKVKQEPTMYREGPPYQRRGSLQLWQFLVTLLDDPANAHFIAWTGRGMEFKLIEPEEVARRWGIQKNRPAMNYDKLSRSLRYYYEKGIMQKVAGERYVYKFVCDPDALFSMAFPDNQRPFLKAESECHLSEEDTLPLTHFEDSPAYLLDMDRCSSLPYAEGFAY
# Sequence of SPIB (Q01892 whole entry): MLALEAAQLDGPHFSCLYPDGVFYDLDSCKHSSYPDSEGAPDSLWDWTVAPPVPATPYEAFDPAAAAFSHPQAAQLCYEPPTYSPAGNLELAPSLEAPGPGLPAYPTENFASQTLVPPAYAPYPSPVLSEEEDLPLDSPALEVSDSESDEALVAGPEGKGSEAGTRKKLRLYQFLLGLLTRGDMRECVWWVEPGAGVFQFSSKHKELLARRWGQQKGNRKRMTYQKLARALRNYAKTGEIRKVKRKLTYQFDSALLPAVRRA
# Sequence of ELF4 (Q99607 whole entry): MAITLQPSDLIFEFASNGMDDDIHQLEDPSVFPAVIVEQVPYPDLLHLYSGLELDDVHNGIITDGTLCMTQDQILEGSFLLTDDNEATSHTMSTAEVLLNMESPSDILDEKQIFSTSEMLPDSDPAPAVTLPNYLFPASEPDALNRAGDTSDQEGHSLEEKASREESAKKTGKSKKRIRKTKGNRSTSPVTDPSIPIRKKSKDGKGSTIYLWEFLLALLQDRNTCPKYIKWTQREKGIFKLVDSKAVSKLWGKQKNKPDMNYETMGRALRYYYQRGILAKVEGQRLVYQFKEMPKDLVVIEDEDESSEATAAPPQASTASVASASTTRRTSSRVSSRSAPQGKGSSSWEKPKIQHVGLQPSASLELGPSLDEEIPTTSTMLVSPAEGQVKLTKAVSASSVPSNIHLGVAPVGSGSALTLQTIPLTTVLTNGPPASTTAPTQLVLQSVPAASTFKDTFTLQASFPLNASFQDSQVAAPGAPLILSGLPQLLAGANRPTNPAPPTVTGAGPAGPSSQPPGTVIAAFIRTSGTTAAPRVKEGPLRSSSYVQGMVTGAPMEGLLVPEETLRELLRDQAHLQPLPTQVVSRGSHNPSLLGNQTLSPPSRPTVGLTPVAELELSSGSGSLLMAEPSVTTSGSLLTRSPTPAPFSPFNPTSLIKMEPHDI
sequence,measurement,setting,value
AGCTGT,binding signal,FLI1,"1.04 fold enrichment (6-mer frequency, TF over GST control)"
same,binding signal,GABPA,"1.05 fold enrichment (6-mer frequency, TF over GST control)"
same,binding signal,ERG,"1.01 fold enrichment (6-mer frequency, TF over GST control)"
same,binding signal,SPIB,"1.06 fold enrichment (6-mer frequency, TF over GST control)"
same,binding signal,FEV,"1.04 fold enrichment (6-mer frequency, TF over GST control)"
same,binding signal,ETV5,"1.02 fold enrichment (6-mer frequency, TF over GST control)"
same,binding signal,SPIC,"1.15 fold enrichment (6-mer frequency, TF over GST control)"
same,binding signal,ELF4,"1.02 fold enrichment (6-mer frequency, TF over GST control)"
same,binding signal,ETV3,"1.07 fold enrichment (6-mer frequency, TF over GST control)"
